Results published in PubChem BioAssay (NCATS).
Inconclusive results are not listed. Unmarked numbers belong to inactive results. Activity calls are given as the source filed them. Calls follow the shape of the dose curve; as a rule, active = well fitted curve in the direction sought with a large enough effect; inconclusive = small, poorly fitted or top-dose-only effect, or another doubt; inactive = no such curve, though single readings can be large; an effect the other way counts as inactive or inconclusive.

Test: Cell Viability - HUV-EC-C (AID 542); also: % is scaled to controls: 0 for no effect and ±100 for the full control effect; nearly all actives have a fitted effect of over 35% in size
Settings: HUV-EC-C endothelial cell viability, qHTS; series mostly up to 92.2 µM; activity change, negative = cytotoxicity: at the top concentration
How it was run: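 Cells were seeded at 1000 per well and incubated 5 hr at 37 °C before compound addition. After 40 hr at 37 °C, CellTiter-Glo reagent was added for 20 min and luminescence read. AC50 values came from Hill-equation modelling.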
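Also: cells exposed to compound for 40 hours.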

Row | Compound | activity change, negative = cytotoxicity
1 | COc1ccc(C)cc1N | -4.43%
2 | CCc1ccc(C(c2ccc(CC)cc2)C(Cl)Cl)cc1 | 11.5%
3 | C[C@@H]1CC2(OC(O)[C@]3(C)O[C@H]23)O[C@H]2C[C@@]3(C)[C@@H]4CC[C@H]5C(C)(C)C(O[C@@H]6OC[C@@H](O)[C@H](O)[C@H]6O)CC[C@@]56C[C@@]46CC[C@]3(C)[C@@H]12 (stereo not given in full) | -22.1%
4 | O=[N+]([O-])c1ccccc1Nc1ccccc1 | -3.76%
5 | C=CC1CO1 (stereo not given) | 15.3%
6 | COc1cc(-c2ccc(N=C=O)c(OC)c2)ccc1N=C=O | -12.6%
7 | CCOC(=O)C1OC1c1ccccc1 (stereo not given) | -0.917%
8 | COc1ccc(C(=O)Nc2ccccc2)cc1[N+](=O)[O-] | -17.2%

Test: Cell Viability - H-4-II-E (AID 543); also: % is scaled to controls: 0 for no effect and ±100 for the full control effect; nearly all actives have a fitted effect of over 35% in size
Settings: H-4-II-E rat hepatoma viability; series mostly up to 92.2 µM; activity change, negative = cytotoxic: at the top concentration
How it was run: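 Cells seeded at 1500 per well and rested 5 hr; compounds added; 40 hr incubation at 37 °C; CellTiter-Glo added, 20 min at room temperature; luminescence read. Hill-equation fits gave AC50.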

Row | Compound | activity change, negative = cytotoxic
9 | CCCCCCc1ccc(-c2ccc(C#N)cc2)cc1 | -29%
10 | Nc1cnn([C@@H]2O[C@H](CO)[C@@H](O)[C@H]2O)c(=O)n1 | 1.24%
11 | CCCCCCCCOc1ccc(C(=O)O)cc1 | -7.68%
12 | Oc1c(Cl)cc(Cl)c(Cl)c1Cl | -23.2%
13 | CC(C)OCC1CO1 (stereo not given) | -14.2%
14 | C/C(Cl)=C/CCl | -16.5%
15 | CCCCNCC | -4.63%
16 | O=c1[nH]ncc2ccccc12 | -7.54%
17 | c1ccc(COCc2ccccc2)cc1 | 1.82%
18 | O=[N+]([O-])c1cccc(I)c1 | -3.61%
19 | c1ccc2c(c1)ccc1ccccc12 | -7.26%
20 | Nc1ccc(N=Nc2ccccc2)c(N)c1 | -26.7%
21 | Cc1ccc(C(=O)O)cc1[N+](=O)[O-] | -2.04%
22 | COc1ccc([N+](=O)[O-])cc1N | -7.45%
23 | OCC(CO)(CBr)CBr | -18.2%
24 | Nc1cc(C(=O)O)c(O)c(S(=O)(=O)O)c1 | -0.376%
25 | Oc1ccc2c(c1)OCO2 | -9.84%
26 | c1ccncc1 | -1.53%

Row | Compound | activity change, negative = cytotoxic
27 | CC(=O)OC1CC(C)OC(C)O1 (stereo not given) | -1.42%
28 | O=C(OCc1ccccc1)c1ccccc1O | -5.26%
29 | c1c[nH]cn1 | -1.05%
30 | c1ccc(SCCSc2ccccc2)cc1 | -8.75%
31 | O=C(O)/C=C/c1ccc(/C=C/C(=O)O)cc1 | -6.6%
32 | CCCCOC(=O)COc1ccc(Cl)cc1Cl | -1.12%
33 | CC(=O)OC(C(=O)c1ccccc1)c1ccccc1 (stereo not given) | -8.13%
34 | CCCCCCN | -18%
35 | CC(=O)Nc1cccc(C)c1 | -8.45%
36 | CCC(Cl)CC(Cl)C(Cl)C(Cl)C(Cl)C(C)Cl (stereo not given) | -16.1%
37 | COc1ccc(C)cc1N | -2.2%
38 | CCc1ccc(C(c2ccc(CC)cc2)C(Cl)Cl)cc1 | -26.6%
39 | O=[N+]([O-])c1ccccc1Nc1ccccc1 | -7.09%
40 | C=CC1CO1 (stereo not given) | -4.32%
41 | COc1cc(-c2ccc(N=C=O)c(OC)c2)ccc1N=C=O | -16.4%
42 | CCOC(=O)C1OC1c1ccccc1 (stereo not given) | -3.8%
43 | COc1ccc(C(=O)Nc2ccccc2)cc1[N+](=O)[O-] | -22.4%

Test: Cell Viability - SH-SY5Y (AID 544); also: nearly all actives have a fitted effect of over 55% in size; also: potency is read from the fitted curve at half-maximal effect;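 as to viability change, negative = cytotoxic: 0% = DMSO alone and -100% = 100 µM tamoxifen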
Settings: SH-SY5Y neuroblastoma cell viability; viability change, negative = cytotoxic: at 92.2 µM (top of the series)
How it was run: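 Cells were plated at 1500 per well and allowed 5 hr at 37 °C. Compounds were added across a concentration range and incubated 40 hr at 37 °C. CellTiter-Glo was added for 20 min at room temperature before luminescence reading.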

Row | Compound | viability change, negative = cytotoxic | Potency
44 | CCCCCCc1ccc(-c2ccc(C#N)cc2)cc1 | -5.54% | –
45 | Nc1cnn([C@@H]2O[C@H](CO)[C@@H](O)[C@H]2O)c(=O)n1 | -7.4% | –
46 | CCCCCCCCOc1ccc(C(=O)O)cc1 | -1.82% | –
47 | CC(C)OCC1CO1 (stereo not given) | -0.942% | –
48 | C/C(Cl)=C/CCl | -21.3% | –
49 | CCCCNCC | 4.81% | –
50 | O=c1[nH]ncc2ccccc12 | -82.8% (active) | –
51 | c1ccc(COCc2ccccc2)cc1 | -14.7% | –
52 | O=[N+]([O-])c1cccc(I)c1 | -8.82% | –
53 | Cc1ccc(C(=O)O)cc1[N+](=O)[O-] | -2.71% | –
54 | COc1ccc([N+](=O)[O-])cc1N | -23.8% | –
55 | OCC(CO)(CBr)CBr | -7.66% | –
56 | Nc1cc(C(=O)O)c(O)c(S(=O)(=O)O)c1 | -19.1% | –
57 | Oc1ccc2c(c1)OCO2 | 5.42% | –
58 | c1ccncc1 | -2.01% | –
59 | CC(=O)OC1CC(C)OC(C)O1 (stereo not given) | -15.1% | –

Row | Compound | viability change, negative = cytotoxic | Potency
60 | O=C(OCc1ccccc1)c1ccccc1O | -4.46% | –
61 | C/C=C/C=C/C=O | – | 31.6 µM (active)
62 | CCN(CC)c1ccc2c(C)cc(=O)oc2c1 | -18.7% | –
63 | c1c[nH]cn1 | -18.9% | –
64 | c1ccc(SCCSc2ccccc2)cc1 | 1.94% | –
65 | O=C(O)/C=C/c1ccc(/C=C/C(=O)O)cc1 | -19.5% | –
66 | CCCCOC(=O)COc1ccc(Cl)cc1Cl | 3.37% | –
67 | CC(=O)OC(C(=O)c1ccccc1)c1ccccc1 (stereo not given) | -1.79% | –
68 | CCCCCCN | -2.9% | –
69 | CCC(Cl)CC(Cl)C(Cl)C(Cl)C(Cl)C(C)Cl (stereo not given) | -14% | –
70 | CCc1ccc(C(c2ccc(CC)cc2)C(Cl)Cl)cc1 | -27.8% | –
71 | O=[N+]([O-])c1ccccc1Nc1ccccc1 | -6.33% | –
72 | C=CC1CO1 (stereo not given) | -4% | –
73 | COc1cc(-c2ccc(N=C=O)c(OC)c2)ccc1N=C=O | -20.7% | –
74 | CCOC(=O)C1OC1c1ccccc1 (stereo not given) | -16.1% | –

Test: Cell Viability - Renal Proximal Tubule (AID 545); also: nearly all actives have a fitted effect of over 40% in size; also: potency is read from the fitted curve at half-maximal effect;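 as to activity change, negative = cytotoxicity: 0% = DMSO only and -100% = 100 µM tamoxifen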
Settings: renal proximal tubule cells viability, primary cells of rat origin; activity change, negative = cytotoxicity: at 91.7 µM (top of the series)
How it was run: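 Viability taken as intracellular ATP (CellTiter-Glo luminescence) after 40 hr, 37 °C compound treatment of primary proximal tubule cells from rat kidney, 1000 cells/well; Hill-equation fits of qHTS concentration-response data gave AC50.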

Row | Compound | activity change, negative = cytotoxicity | Potency
75 | CCCCCCc1ccc(-c2ccc(C#N)cc2)cc1 | -8.22% | –
76 | Nc1cnn([C@@H]2O[C@H](CO)[C@@H](O)[C@H]2O)c(=O)n1 | -7.94% | –
77 | CCCCCCCCOc1ccc(C(=O)O)cc1 | -25.3% | –
78 | Oc1c(Cl)cc(Cl)c(Cl)c1Cl | -21.8% | –
79 | CC(C)OCC1CO1 (stereo not given) | -5.79% | –
80 | C/C(Cl)=C/CCl | -1.16% | –
81 | CCCCNCC | -9.2% | –
82 | O=c1[nH]ncc2ccccc12 | -20.2% | –
83 | c1ccc(COCc2ccccc2)cc1 | 4.44% | –
84 | O=[N+]([O-])c1cccc(I)c1 | -1.37% | –
85 | c1ccc2c(c1)ccc1ccccc12 | -11.6% | –
86 | Nc1ccc(N=Nc2ccccc2)c(N)c1 | -27.5% | –
87 | Cc1ccc(C(=O)O)cc1[N+](=O)[O-] | -11.5% | –
88 | COc1ccc([N+](=O)[O-])cc1N | -7.15% | –
89 | OCC(CO)(CBr)CBr | 2.38% | –
90 | Nc1cc(C(=O)O)c(O)c(S(=O)(=O)O)c1 | -16.9% | –
91 | Oc1ccc2c(c1)OCO2 | -11.7% | –
92 | c1ccncc1 | -8.43% | –

Row | Compound | activity change, negative = cytotoxicity | Potency
93 | CC(=O)OC1CC(C)OC(C)O1 (stereo not given) | 0.386% | –
94 | O=C(OCc1ccccc1)c1ccccc1O | -12.8% | –
95 | c1c[nH]cn1 | -5.92% | –
96 | c1ccc(SCCSc2ccccc2)cc1 | -13.6% | –
97 | O=C(O)/C=C/c1ccc(/C=C/C(=O)O)cc1 | -7.16% | –
98 | CCCCOC(=O)COc1ccc(Cl)cc1Cl | 3.11% | –
99 | CC(=O)OC(C(=O)c1ccccc1)c1ccccc1 (stereo not given) | -13.9% | –
100 | CCCCCCN | -2.39% | –
101 | CC(=O)Nc1cccc(C)c1 | -6.6% | –
102 | CCC(Cl)CC(Cl)C(Cl)C(Cl)C(Cl)C(C)Cl (stereo not given) | -14.4% | –
103 | COc1ccc(C)cc1N | 2.72% | –
104 | CCc1ccc(C(c2ccc(CC)cc2)C(Cl)Cl)cc1 | -23.4% | –
105 | C[C@@H]1CC2(OC(O)[C@]3(C)O[C@H]23)O[C@H]2C[C@@]3(C)[C@@H]4CC[C@H]5C(C)(C)C(O[C@@H]6OC[C@@H](O)[C@H](O)[C@H]6O)CC[C@@]56C[C@@]46CC[C@]3(C)[C@@H]12 (stereo not given in full) | – | 31.6 µM (active)
106 | O=[N+]([O-])c1ccccc1Nc1ccccc1 | -18% | –
107 | C=CC1CO1 (stereo not given) | 0.222% | –
108 | COc1cc(-c2ccc(N=C=O)c(OC)c2)ccc1N=C=O | -18.4% | –
109 | CCOC(=O)C1OC1c1ccccc1 (stereo not given) | -10.2% | –
110 | COc1ccc(C(=O)Nc2ccccc2)cc1[N+](=O)[O-] | -18.7% | –
